Rows were chosen to be rich in hits. Some 12% of all compounds tested hit in one or more screens of this group.
Arbovirus inh = blocks arbovirus infection; inhibition, % at 10 µM; 200,000 compounds, 0.37% hits; arbovirus infection cell-based antiviral screen; in the data active means inhibition above about 30%
Lmaj promast = reduces viability of Leishmania major promastigotes; AID 1063; resazurin fluorescence viability; 200,000 compounds, 9% hits; inhibition, % at 10 µM; in the data active means inhibition above about 50%;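 further: promastigotes grown with compound for 44 hours at 28 °C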
CHOP inh = inhibitors of CHOP induction in ER stress response; CHO-K1 CHOP-promoter luciferase, tunicamycin-induced, 15-18 h; inhibition, % at 10 µM; 220,000 compounds, 3.8% hits; AID 2732;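 active means compounds that reduced the stress-induced luciferase reporter signal by more than about 70% of percent inhibition, limit read from the data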;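 further: 0% = tunicamycin plus vehicle and 100% = wells without tunicamycin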
WT yeast gro inh = growth inhibition of WT yeast, mitochondrial fusion screen. AID 1362. mitochondrial fusion phenotypic screen, WT strain. 190,000 compounds, 2.1% hits. inhibition, % at 10 µM; in the data active means inhibition above about 58%; tested in S. cerevisiae
Starred values were filed as active, the others as inactive; nt = no result given.

SMILES	Arbovirus inh	Lmaj promast	CHOP inh	WT yeast gro inh
COc1cccc(-c2nnc3sc(-c4ccccc4)nn23)c1	-15	-10	-29	3
Cc1cc(=O)oc2cc(OCC(=O)N3CCOCC3)ccc12	-4	-3	-3	-2
CC(C)Cc1nnc(NC(=O)CCC(=O)NC2CCCc3ccccc32)s1 (centres undefined)	-7	96*	2	-7
O=C(Cc1nnc(NC(=O)Nc2ccc(F)cc2)s1)NCc1ccccc1	nt	nt	42	nt
Cc1ccc2cc3cc(C(=O)N4CCN(Cc5ccccc5)CC4)sc3nc2c1	-5	1	74*	15
O=C(O)C(Cc1ccccc1)N1C(=O)/C(=C/c2cccc3ccccc23)SC1=S (centres undefined)	-10	-5	106*	7
CCCc1[nH][nH]c(=O)c1C(c1cccc(Cl)c1)C(C#N)C#N (centres undefined)	-4	15	18	3
CCC1C/C(=C\c2cccnc2)C(=O)/C(=C/c2cccnc2)C1 (centres undefined)	-31	100*	106*	64*
O=C1c2ccccc2C(=O)N1CCc1csc(-c2cccc(F)c2)n1	-3	0	82*	-2
CC1CC(C)CN(CC(O)COc2ccc3c(c2)CCC3)C1 (centres undefined)	1	89*	8	39
Cc1c(CCOC(=O)c2cccc([N+](=O)[O-])c2)sc[n+]1CC(=O)c1ccccc1	-5	-1	-14	0
Cc1ccc(NC(=S)NCC(C)CSc2ccc(Cl)cc2)cc1 (centres undefined)	-27	59*	2	81*
Cc1ccc(C)n1-c1ccc(C(=O)Nc2ccccc2F)cc1	-19	4	5	-4
O=C1CCC2(C(=O)O)Sc3ccccc3N12 (centres undefined)	-4	-6	17	3
CCCCOc1ccc(Nc2cc(Cl)ccc2C(=O)O)cn1	nt	nt	9	nt
O=C(Nc1nnc(-c2ccncc2)s1)Nc1ccccc1F	8	60*	-9	-2
Cc1c(NC(=O)COC(=O)c2cc3c4ccccc4n(C)c3s2)c(=O)n(-c2ccccc2)n1C	5	96*	49	51
NC(=O)C1CCN(C2=C(Cl)C(=O)c3ccccc3C2=O)CC1	-10	99*	-183	13
Cc1nonc1CC(=O)N1CCCC(C(=O)c2cccc(C(F)(F)F)c2)C1 (centres undefined)	8	-1	12	0
COc1ccc([N+](=O)[O-])cc1NC(=S)NC(C)=O	-4	3	13	12
CC(=O)COc1cc(C)cc2oc(=O)c(C)c(C)c12	-8	2	-1	66*
Cc1ccc(S(=O)(=O)CCSC(=N)N)cc1	0	7	-34	-1
CCCCN1C(=S)SC(C)(C)C1/[N+]([O-])=C/c1ccc(S(=O)(=O)NC)cc1 (centres undefined)	nt	nt	10	nt
COc1ccccc1-n1cnc2cc(NS(=O)(=O)c3ccc(Br)cc3)ccc21	-19	48	79*	4
Fc1ccc(OCc2nc(-c3ccncc3)n[nH]2)cc1	-1	4	-1	-2
SMILES	Arbovirus inh	Lmaj promast	CHOP inh	WT yeast gro inh
CC1CN(c2oc(Cc3cccc4ccccc34)nc2C#N)CC(C)O1 (centres undefined)	0	18	7	61*
O=C(NCCCN1CCOCC1)c1ccccc1	8	-5	31	-4
FC(F)(F)c1ccnc(NCc2ccco2)n1	nt	nt	-8	nt
Cc1cc2ccccn2c1C(=O)c1cc([N+](=O)[O-])cc([N+](=O)[O-])c1	-10	100*	28	41
COc1ccc(C2C(C#N)=C(N)OC3=C2C(=O)CCC3)cc1Cn1cc([N+](=O)[O-])cn1 (centres undefined)	11	2	20	7
c1ccc(-c2nc(-c3ccccn3)no2)cc1	-15	-4	60	42
N#CC(c1ccc(Cl)cc1)(c1ncc(C(F)(F)F)cc1Cl)N1CCOCC1 (centres undefined)	0	0	60	70*
CCOC(=O)c1c(-c2cccs2)csc1NC(=O)CC(C)C	-14	5	51	nt
Cc1cccc(NC(=O)c2ccc([N+](=O)[O-])s2)c1C	-38	100*	-20	5
CN(C)c1ccc(/C=C2\CCC/C(=C\c3ccccc3)C2=O)cc1	-6	49	28	0
O=C(OCc1ccc2c(c1)OCO2)c1ccc(S(=O)(=O)N2CCCC2)cc1	4	-5	40	22
N#Cc1c(-c2ccccc2F)cc(C2CC2)nc1SCC(=O)c1cccs1	11	3	22	-10
COc1ccc(CCNC(=O)CCC2COc3ccccc3O2)cc1OC (centres undefined)	9	-2	18	7
O=C1Nc2cc(Cl)ccc2C1(N1CCNCC1)C(F)(F)F (centres undefined)	-7	-2	80*	9
O=C1c2ccccc2C(Nc2ccc(S(=O)(=O)N3CCCCC3)cc2)N1c1ccccn1 (centres undefined)	32*	14	nt	4
CCOC(=O)CSc1ncnc2c1c(-c1ccccc1)cn2-c1ccc(OC)cc1	-8	8	12	-8
Cc1cccc(Nc2c([N+](=O)[O-])cc(C(=O)N3CC(=O)Nc4ccccc43)cc2[N+](=O)[O-])c1	8	82*	51	-17
CC(C)COc1ccc(Cc2cnc(N)nc2N)cc1	-30	72*	52	14
Cc1cc(S(=O)(=O)NCC(c2ccccc2)c2ccccc2)ccc1-n1cnnn1	11	9	70*	17
O=C(Nc1ccccc1)N1CCC(C(=O)N2CCN(c3ccccc3F)CC2)CC1	17	-6	3	4
CCC(CC)NC(=O)CO/N=C/c1ccccc1OC(F)F	3	28	12	-7
O=C(NCc1ccc(-n2cccc2)cc1)c1cccc(F)c1	3	8	43	7
O=C(CN1C(=O)/C(=C/c2ccccc2F)Oc2ccccc21)N1CCN(c2ccccn2)CC1	-10	40	86*	-5
O=C(Cn1c(COc2ccc(Cl)cc2)nc2ccccc21)NCC(F)(F)F	7	-4	16	10
CC12CCC(C(=O)Nc3nc4ccccc4s3)(OC1=O)C2(C)C (centres undefined)	21	4	-12	38
SMILES	Arbovirus inh	Lmaj promast	CHOP inh	WT yeast gro inh
CCOC(=O)Cc1csc(NC(=O)C(CC(C)C)NC(=O)C2CCCCC2)n1 (centres undefined)	-1	11	9	-7
O=C(CC1c2ccccc2Oc2ccccc21)N1CCN(c2ccccn2)CC1	-5	6	12	6
Cc1sc2nc(C3CC3)nc(SCC(=O)N3CCCc4ccccc43)c2c1C	-18	94*	63	38
CCOc1ccc(C(=O)Nc2cccc(-c3nc4ccccc4[nH]3)c2C)cc1[N+](=O)[O-]	3	51*	23	-6
COc1ccc(CN(Cc2ccccn2)S(=O)(=O)c2ccc(-n3cnnn3)c(OC)c2)cc1	7	80*	39	-1
O=C(NCc1ccccc1)c1onc(CSc2ccccc2)c1C(=O)NCC1CC1	nt	nt	51	nt
CCc1ccc2[nH]c(=O)c(CN(Cc3ccc4c(c3)OCO4)Cc3nnnn3C3CCCC3)cc2c1	-31	97*	82*	31
O=C(Nc1cc(S(=O)(=O)N2CCCCC2)ccc1Cl)c1ccccc1NS(=O)(=O)c1ccc(F)cc1	-5	6	62	72*
c1ccc2c(CSc3ncnc4nc[nH]c34)cccc2c1	-27	-4	36	65*
CC(=O)Nc1ccc(NC(=O)c2ccccc2Sc2ccc([N+](=O)[O-])cc2Cl)cc1	-10	94*	10	-4

Screening results deposited in PubChem BioAssay by several laboratories.
